The values that follow come from PubChem BioAssay AID2284092 (EPA ToxCast).

The source made the active and inactive calls. Rule for the calls: active = hit-call score of the fitted dose curve at least 0.9, where 1 is the maximum; inactive = score below 0.9.

Chain of Glycogen synthase kinase-3 beta (Homo sapiens) (P49841 whole entry, looked up): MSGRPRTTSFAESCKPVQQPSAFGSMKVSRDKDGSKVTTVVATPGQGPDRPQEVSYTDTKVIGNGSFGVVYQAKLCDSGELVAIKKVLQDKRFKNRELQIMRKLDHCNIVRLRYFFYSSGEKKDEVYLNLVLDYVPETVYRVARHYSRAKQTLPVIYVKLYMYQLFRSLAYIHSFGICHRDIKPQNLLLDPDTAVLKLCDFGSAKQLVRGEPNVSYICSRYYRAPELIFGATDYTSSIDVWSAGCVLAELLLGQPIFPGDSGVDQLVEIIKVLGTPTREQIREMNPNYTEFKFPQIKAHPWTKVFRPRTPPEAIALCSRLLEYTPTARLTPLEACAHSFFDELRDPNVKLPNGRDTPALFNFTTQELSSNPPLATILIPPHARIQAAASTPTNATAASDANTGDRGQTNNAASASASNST

The target of the test is Glycogen synthase kinase-3 beta (Homo sapiens) (UniProt P49841). Kind of test: ERF_FR_ENZ_hGSK3b: Eurofins (ERF) Enzymatic Radiometric [Km ATP] KinaseProfiler LeadHunter Assay for human GSK3beta (GSK3B) CMGC Kinase. On the procedure:
ERF_FR_ENZ_hGSK3b is a biochemical, single-readout assay that uses extracted gene-proteins in a cell-free assay. Measurements were taken 1.5 hour after chemical dosing in a 96-well plate. See GSK3beta Human CMGC Kinase Enzymatic LANCE Assay [Km ATP], Cerep.ERF_FR_ENZ_hGSK3b is an assay component calculated from the ERF_FR_ENZ_hGSK3b assay. It is designed to measure enzyme activity using a type of enzyme reporter as detected by fluorescence intensity with LANCE technology.Data from the assay component ERF_FR_ENZ_hGSK3b was analyzed at the assay endpoint, ERF_FR_ENZ_hGSK3b, in the positive analysis fitting direction relative to DMSO as the negative control and baseline of activity. Using a type of enzyme reporter, loss-of-signal activity can be used to understand changes in enzymatic activity as they relate to gene GSK3B. To generalize the intended target to other relatable targets, this assay endpoint is annotated to the kinase intended target family, where the subfamily is serine/threonine kinase.
GSK3b (h) is incubated with 8 mM MOPS pH 7.0, 0.2 mM EDTA, 20 uM […](p) EDEEE (phospho GS2 peptide), 10 mM MgAcetate and [gamma-33P]-ATP (specific activity and concentration as required). The reaction is initiated by the addition of the Mg/ATP mix. After incubation for 40 minutes at room temperature, the reaction is stopped by the addition of phosphoric acid to a concentration of 0.5%. […]
In the case of `O=C(/C=C/c1ccc(O)cc1)CC(=O)/C=C/c1ccc(O)cc1`, the AC50 was 2.14 µM (active).
